TDP1 cell CPT – qHTS for Inhibitors of human tyrosyl-DNA phosphodiesterase 1 (TDP1): qHTS in cells in presence of CPT; chicken DT40 Tdp1-/-;hTDP1 cells + 20 nM CPT, ATP luminescence, 48 h; Potency, µM (doses to about 46.2 µM), hits mostly inhibitors; actives 12% (n = 420,000); AID 686979, 2013; further: nearly all actives have a fitted effect of over 55% in size
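Cell growth measured by CellTiter-Glo luminescence after a minimum 48 h, 37 C compound exposure with 20 nM CPT in Tdp1-knockout DT40 cells stably expressing hTDP1, seeded 400/well; qHTS titration format.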
RORg inh – qHTS for inhibitors of ROR gamma transcriptional activity. Nuclear receptor ROR-gamma (Mus musculus), P51450. Drosophila S2 Gal4-RORgamma UAS-luciferase reporter, 20 h. Potency, µM (top dose mostly 53.6 µM), usual class: inhibitors. actives 5.4% (n = 310,000). AID 2551, 2010; further: nearly all actives have a fitted effect of over 60% in size
Target sequence (P51450 whole entry, looked up, the tested form may be a part): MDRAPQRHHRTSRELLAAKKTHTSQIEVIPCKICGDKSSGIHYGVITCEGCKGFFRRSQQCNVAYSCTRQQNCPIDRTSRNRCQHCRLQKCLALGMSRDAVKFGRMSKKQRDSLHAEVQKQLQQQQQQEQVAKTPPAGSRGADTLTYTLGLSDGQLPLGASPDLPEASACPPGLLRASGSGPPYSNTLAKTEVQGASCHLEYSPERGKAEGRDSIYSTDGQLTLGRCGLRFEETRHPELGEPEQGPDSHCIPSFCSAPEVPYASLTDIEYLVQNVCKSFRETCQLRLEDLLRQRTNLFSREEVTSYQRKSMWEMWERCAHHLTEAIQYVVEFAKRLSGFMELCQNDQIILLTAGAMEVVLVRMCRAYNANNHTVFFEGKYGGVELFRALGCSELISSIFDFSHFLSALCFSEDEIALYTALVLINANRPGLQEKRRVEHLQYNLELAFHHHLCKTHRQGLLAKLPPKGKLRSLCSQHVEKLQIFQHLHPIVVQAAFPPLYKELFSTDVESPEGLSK
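Drosophila Schneider cells stably carrying a metallothionein-driven Gal4 DBD–ROR gamma fusion and a UAS-Photinus luciferase reporter were exposed to compound for 1 hr, then induced with copper sulfate (700 uM final) for 20 hr at ambient temperature before luminescence reading.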
IL-1B inflam inh – qHTS for Inhibitors of Inflammasome Signaling: IL-1-beta AlphaLISA Primary Screen; THP-1 LPS/ATP IL-1B secretion, AlphaLISA, 16 h; active compounds read low; activity change, % at 57.5 µM; actives 4.7% (n = 360,000); in the data active means activity change below about -50%; inconclusive means mostly about -30% to -49%
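THP-1 cells pretreated 1 hr with compounds (up to 57.5 uM final), then stimulated with LPS (250 ng/mL final) plus ATP (1.25 mM final); secreted IL-1B measured by AlphaLISA after 16 hr, decreased signal indicating inhibition.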
ELG1 repair inh – qHTS screen for small molecules that inhibit ELG1-dependent DNA repair in human embryonic kidney (HEK293T) cells expressing luciferase-tagged ELG1; actives 2.3% (n = 330,000); Potency, µM (doses to about 46.1 µM), most hits filed as inhibitors; AID 504467, 2011; HEK293T ELG1-luciferase reporter, luminescence, 16 h; DNA damage induced by 5-fluorouridine; further: nearly all actives have a fitted effect of over 55% in size
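5-Fluorouridine DNA damage + compound/DMSO, 2,000 cells/well, 16 h, 37 °C/5% CO2. ONE-Glo, 30 min RT, luminescence. Readout = decrease in reporter signal.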
Gal4-VP16 FLuc – VP16 counterscreen qHTS for inhibitors of ROR gamma transcriptional activity | actives 3.5% (n = 310,000) | Potency, µM (doses to about 53.6 µM), actives largely listed as inhibitors | Drosophila S2 Gal4-VP16 UAS-luciferase, luminescence, 20 h;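 further: Gal4-VP16 expression switched on by copper sulfate through the metallothionein promoter; nearly all actives have a fitted effect of over 50% in size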
TDP1 cell noCPT – qHTS for Inhibitors of human tyrosyl-DNA phosphodiesterase 1 (TDP1): qHTS in cells in absence of CPT | DT40 Tdp1-/- hTDP1 cells, no CPT, ATP luminescence, 48 h | Potency, µM (doses to about 46.2 µM), most hits filed as inhibitors | actives 15% (n = 420,000); further: nearly all actives have a fitted effect of over 55% in size
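No-CPT arm: Tdp1-/-;hTDP1 DT40 cells (400/well) plus compounds, incubated ≥48 hr at 37 °C. Readout CellTiter-Glo luminescence.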
Hits are given with their value; – = inactive; ? = inconclusive; · = not tested or not shown; ! = not active in a repeat; [ ] = dose if it differs, or a comment. Most compounds without a hit are left out; they make up all but 21% or so of the library. Unless noted, the call rests on the fitted dose curve; in most records, active means well fitted curve in the direction sought with a large enough effect; inconclusive means small, poorly fitted or top-dose-only effect, or another doubt; inactive means no such curve, though single readings can be large; an effect the other way counts as inactive or inconclusive.

SMILES | TDP1 cell CPT | RORg inh | IL-1B inflam inh | ELG1 repair inh | Gal4-VP16 FLuc | TDP1 cell noCPT
O=C(N/N=C/c1ccco1)C1CC1c1ccccc1 (centres undefined) | – | – | – | – | – | –
O=C(Nc1cccnc1)C1Cc2c(-c3ccccc3Oc3ccccc3)ccnc2O1 (centres undefined) | ? | · | ? | · | · | 23µM
O=C1C(=O)c2ccccc2C(O)=C1C1CCC(c2ccc(Cl)cc2)CC1 (centres undefined) | ? | 13µM | – | – | 5µM | 2.3µM!
O=[N+]([O-])c1cccnc1N1CCN(c2ccccc2F)CC1 | – | – | – | – | – | ?
Cc1ccc(-c2nc(CN(C)Cc3cccc4cnccc34)c(C)o2)s1 | ? | ? | – | ? | ? | 21µM
COC(=O)c1ccc2nc(-c3ccc(F)cc3)c(Cc3cccc(F)c3)n2c1 | – | · | – | · | · | –
CCOC(=O)c1ccccc1NC(=O)Cn1c(=O)n(Cc2nc(C)no2)c(=O)c2ccccc21 | ? | · | · | · | · | –
COC(=O)NCC(c1ccc2c(c1)OCO2)N1CCN(c2ccccc2)CC1 (centres undefined) | ? | – | – | – | – | –
Oc1cccc(-c2csc(C(O)(c3ccccc3)C(F)(F)F)n2)c1 (centres undefined) | ? | · | – | · | · | ?
CN(CC1COCCO1)C(=O)c1cnn(-c2ncc3c(n2)-c2ccccc2CCC3)c1C1CC1 (centres undefined) | – | · | · | · | · | ?
CC1=C(C(=O)N(C)C)CC(CC(=O)NCCN2CCOCC2)C(=O)N1Cc1ccc(F)cc1 (centres undefined) | – | · | – | · | · | –
CCOC(=O)Cc1nc(-c2ccccc2)n[nH]1 | – | – | – | – | – | –
CC(=O)/C(=N/Nc1cccc(Cl)c1)Sc1nnc(C(O)c2ccccc2)n1-c1ccccc1 (centres undefined) | – | – | – | – | – | –
COc1ccccc1-c1c(C(F)(F)F)oc2cc(OCC(=O)Nc3cc(C)ccc3C)ccc2c1=O | · | – | · | – | – | ·
Cc1c(C(=O)OCCOC(C)C)[nH]c2c1C(=O)CC(c1ccco1)C2 (centres undefined) | 0.023µM | ? | – | – | – | 0.0052µM
CCN(C(=N)N=C(N)N)c1ccccc1 | ? | – | – | – | – | 18µM
O=C(NCc1nnnn1-c1ccc(F)c(F)c1)c1ccc2c(c1)OCO2 | – | · | – | – | · | –
CC(C)(C)c1ccc(C(=O)NC(=S)Nc2nc3c(s2)CCCC3)cc1 | 26µM | 1.8µM | ? | ? | 4.5µM | 29µM
Cc1ccc(-n2c(=O)[nH]c3sc4c(c3c2=O)CCNC4)cc1C | ? | · | · | · | · | –
COc1ccc(NC(=O)c2cc(-c3cc(F)ccc3OC)n[nH]2)c(OC)c1 | 26µM | · | · | · | · | ?
CCOc1ccc(C(=O)NN2CCOCC2)cc1 | – | – | – | – | – | –
CC(=O)Nc1ccc(C(=O)N2CCCC(c3nc(SCc4ccccn4)ncc3C)C2)cc1 (centres undefined) | –[9.04 µM] | · | · | · | · | –
CN1CCN(NC(=O)c2cc(-c3ccc(Br)s3)nc3ccccc23)CC1 | ? | – | ? | – | – | 7.3µM
CCNc1nc(C)nc2c1oc1ccccc12 | 0.58µM | – | – | – | – | –
CN1OC[C@@H]2CN(C(=O)c3cccc4ccccc34)[C@H](c3ccccc3Br)C[C@@H]21 | – | · | – | · | · | –
SMILES | TDP1 cell CPT | RORg inh | IL-1B inflam inh | ELG1 repair inh | Gal4-VP16 FLuc | TDP1 cell noCPT
O=C(COC(=O)c1ccc(O)cc1O)Nc1cc(-c2ccccc2)nn1-c1ccccc1 | ? | · | -58 | ? | · | 18µM
COCC(O)CNc1ccccc1 (centres undefined) | – | – | – | – | – | –
CC(C)N(C(=O)CSc1nnc(-c2cc3ccccc3cc2O)n1Cc1ccco1)C(C)C | 13µM | –[0.365 µM] | – | ? | · | 21µM
COc1cc(C2C(C#N)=C(N)N(Nc3ccccc3)C3=C2C(=O)CC(C)(C)C3)ccc1OCc1cccc(F)c1 (centres undefined) | ? | ? | -52 | ? | – | ?
O=C(CSc1nnnn1C1CCCCC1)N1CCN(C(=O)c2ccco2)CC1 | – | 3.2µM | – | ? | 7.9µM | –
CCC(CC)C(=O)Nc1ccc2nc(SCC(=O)N3c4ccccc4CC3C)sc2c1 (centres undefined) | 12µM | · | · | · | · | 16µM
COc1ccc(-c2csc(NC(=O)c3cc(=O)c4ccccc4o3)n2)cc1OC | ? | – | – | ? | – | 5.8µM
COCCNC(=O)c1cc(C)ccc1C | – | – | – | – | – | –
COc1ccc2cc(C(=O)C3CCCN(C(=O)Cc4c(C)noc4C)C3)ccc2c1 (centres undefined) | 23µM | – | – | – | – | 21µM

Screening data: PubChem BioAssay, National Center for Advancing Translational Sciences (NCATS)
